Results on 40 molecules are retold here after PubChem BioAssay (NCI).

Compounds without any hit were thinned out: in the full panel of roughly 83,000, 20% have a hit.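 Step 1: grow cells in 96-well plates. Step 2: add test compound at a single concentration. Step 3: incubate 48 h. Step 4: record percent growth.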 Values without a mark were called inactive. Active and inactive are the calls of the source.

In this test the test system is COLO 205 colon. Nature of the test: NCI-60 one-dose screen, 48 h (100 = growth as untreated, 0 = no growth, -100 = all killed). Particulars: 10 µM unless noted. Here is the method:
Cells are grown in 96 well plates and exposed to the test compound for 48 hours. Compounds are tested at a single concentration, which is 10^-5 M for most compounds. The reported endpoint is percent growth (GI% or GIPRCNT), where numbers from 0 - 100% represent growth inhibition, and numbers from -100% - 0 represent cell death. For example, a value of 40 represents 60% growth inhibition. A value of 0 means no net growth occurred over the course of the experiment. A value of -40 indicates 40% of cells at the beginning of the experiment died by the end of the experiment. A value of -100 means all cells are dead at the end of the experiment.
NCI-60 Human Tumor Cell Lines Screen was performed using the standard one-dose NCI protocol, which is described in more detail at https://dtp.cancer.gov/discovery_development/nci-60/default.htm.
Compounds with GIPRCNT values below 10 were considered active. Activity score was based on GIPRCNT using the following formula: […]
Score is 0 for GIPRCNT values of 100 or above, 50 for GIPRCNT values of 0, and 100 for GIPRCNT values of -100.
`CCN1CCN(c2cc(C)nc(N(CCCNc3ccnc4cc(Cl)ccc34)Cc3cccs3)n2)CC1`: the growth was -80.2% (active).

Regarding `O=C(NO)c1ccc(Cn2c(=O)n(-c3ccccc3F)c(=O)c3ccccc32)cc1`, the growth was -58.3% (active).

Consider `Nc1c(C(=O)c2ccccc2)sc2nc(-c3cccs3)ccc12`, for which the growth is -21.8% (active).

For `Cc1cc(O)cc(-c2c(-c3ccnc(-c4cccnc4)c3)cnn2C)c1`, the growth is 84.6%.

As for `O=C(O)c1ccc2c(c1)nc(Nc1cccc(Cl)c1)c1ccncc12`, the growth was -16.8% (active).

As to `CC(N)C(Cc1ccc(Cl)cc1)c1ccc(Cl)cc1` (stereo not given), the growth was -81.2% (active).

With `Cc1ccc(N)cc1CN1C(=O)c2ccccc2C1=O`, the growth is 105%.

Consider `Cc1cc(Nc2ncc(Cl)c(Nc3ccccc3S(=O)(=O)C(C)C)n2)c(OC(C)C)cc1C1CCNCC1`, for which the growth was -88.2% (active).

For the molecule `COC(=O)[C@@H](OC)[C@@H]1Cc2cc3cc(OC4CC(OC5CC(O)C(O)C(C)O5)C(O)C(C)O4)c(C)c(O)c3c(O)c2C(=O)[C@H]1OC1CC(OC2CC(OC3CC(C)(O)C(O)C(C)O3)C(O)C(C)O2)C(O)C(C)O1` (stereo not given in full), the growth is -37.2% (active).

Regarding `N#CCNC(=O)c1ccc(-c2ccnc(Nc3ccc(N4CCOCC4)cc3)n2)cc1`, the growth is 2.5% (active).

Consider `CN(C[C@@H]1COCCO1)S(=O)(=O)Nc1ccc2ccc3ncc(-c4cnn(C)c4)cc3c(=O)c2c1`, for which the growth was 49.3%.

As for `O=C(Cc1ccc(/C=C/C(=O)c2ncc[nH]2)cc1)Nc1ccc(S(F)(F)(F)(F)F)cc1`, the growth was 82.7%.

Turning to `Cc1cccc(NC(=O)[C@@H]2c3ccccc3C(=O)N(c3ccc(Cl)cc3)[C@H]2c2ccc(Cl)cc2)n1`, the growth was 30.7%.

As for `COC(=O)[C@]12CC[C@@H](C)[C@H](C)[C@@H]1C1=CC[C@@H]3[C@@]4(C)C[C@@H](OC(=O)/C=C/c5ccccc5)[C@H](O)[C@@](C)(CO)[C@@H]4[C@H](O)C[C@@]3(C)[C@]1(C)CC2`, the growth is -58.6% (active).

Consider `Cc1cccc(Cl)c1NC(=O)c1cnc(Nc2cc(N3CCOCC3)cc(N3CCOCC3)c2)s1`, for which the growth was -4.18% (active).

Turning to `CCN(CCN(C)C)C(=O)CNCc1cc(C(N)=O)ccn1`, the growth was 108%.

With `COc1cc(N2CCC(N(C)C)CC2)ccc1Nc1ncc(Cl)c(Nc2ccccc2P(C)(C)=O)n1`, the growth is -62.7% (active).

With `Cn1cnc2c(F)c(Nc3ccc(Br)cc3Cl)c(C(=O)NOCCO)cc21`, the growth was -3.79% (active).

As for `Cc1ncc(-c2ccnc(Nc3ccc(S(C)(=O)=O)cc3)n2)n1C(C)C`, the growth is -27.4% (active).

With `Cc1cc(N2CCCC2)nc(N(CCCNc2ccnc3cc(Cl)ccc23)Cc2ccc3c(c2)OCO3)n1`, the growth was -73.8% (active).

Turning to `CCN1CCN(c2nc(C)cc(N(CCCNc3ccnc4cc(Cl)ccc34)Cc3ccc4c(c3)OCO4)n2)CC1`, the growth was -78.6% (active).

`CC(C)(C)OC(=O)N1CCC(O)[C@@H](O[Si](c2ccccc2)(c2ccccc2)C(C)(C)C)[C@H]1/C=C/c1ccccc1` (stereo not given in full): the growth is 49%.

With `Cc1ccc(N=C2CSc3nnc(-c4csc5c4CCCC5)n3N2)cc1`, the growth is -4.99% (active).

With `COc1ccc(F)c(F)c1C(=O)c1cnc(NC2CCN(S(C)(=O)=O)CC2)nc1N`, the growth was -79.7% (active).

Turning to `COc1cc(Nc2ncc(F)c(Nc3ccc4c(n3)N(COP(=O)(O)O)C(=O)C(C)(C)O4)n2)cc(OC)c1OC`, the growth is -22.8% (active).

In the case of `COc1cc2c(cc1OCCCCCN1CCN(c3ncnc4ccccc34)CC1)N=CC1CCCN1C2=O` (stereo not given), the growth was -46.1% (active).

For the molecule `NC(=O)N1N=C(c2ccc(Cl)cc2)CC1c1cn(-c2ccccc2)nc1-c1ccc(Cl)cc1` (stereo not given), the growth was 81.9%.

Take `C=CC(=O)Nc1cccc(Oc2nc(Nc3ccc(N4CCN(C)CC4)cc3)nc3ccsc23)c1`: the growth is -83.3% (active).

Consider `Cc1cc(Nc2cc(N3CCN(C)CC3)nc(Sc3ccc(NC(=O)C4CC4)cc3)n2)n[nH]1`, for which the growth was -29.3% (active).

With `CCc1nc2cc(/C=C/C(=O)NO)ccc2c(=O)n1CCc1ccc(F)cc1`, the growth was -35.7% (active).

As for `CCN(CC)CCOc1ccc(/C(=C(\C)c2ccc(Cl)cc2)c2ccc(Cl)cc2)cc1`, the growth is 8.85% (active).

`CNC(=O)c1c(C)oc2cc(Oc3ncnc4cc(OC)c(OC)cc34)ccc12`: the growth is 108%.

On to `COc1ccc(C2OC(c3cc(-c4cc5ccccc5o4)nn3-c3ccccc3)=NN2C(C)=O)cc1` (stereo not given), for which the growth was 103%.

Take `CCOc1cc2ncc(C#N)c(Nc3ccc(OCc4ccccn4)c(Cl)c3)c2cc1NC(=O)/C=C/CN(C)C`: the growth was 27.4%.

For the molecule `COc1cc2c(Oc3ccc4[nH]c(C)cc4c3F)ncnc2cc1OCCCN1CCCC1`, the growth was 88.9%.

On to `CC1=CC2c3oc(-c4ccccc4)c(C(=O)c4ccccc4)c3CNC2C=C1` (stereo not given), for which the growth is 109%.

In the case of `O=C1CC(c2ccc(Cl)cc2)c2ncn(-c3cccc(Cl)c3)c2N1` (stereo not given), the growth was 97.7%.

On to `C[C@]12O[C@H](C[C@]1(O)CO)n1c3ccccc3c3c4c(c5c6ccccc6n2c5c31)CNC4=O`, for which the growth is -84.9% (active).

For `FC(F)c1nc2ccccc2n1-c1nc(N2CCOCC2)nc(N2CCOCC2)n1`, the growth was -25.1% (active).

With `CNC(=O)c1cc(Oc2ccc(NC(=O)Nc3ccc(Cl)c(C(F)(F)F)c3)c(F)c2)ccn1`, the growth was -59% (active).
